From the supplement of paper PMC10981050
Where “and” joins values, the source holds several entries; their conditions need not be identical. Equal values may be shown once. Where a name gives a salt, the structure may show the parent alone.

Assays:
Test in all cases: cell viability relative to vehicle control; higher = less cytotoxic
Conditions in all cases: 10 µM
K562 = tested on: K562
How it was run: (§1)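 Each screen used CRISPR-edited mutant and wild-type clones from four leukaemia lines. Compounds were acoustically dispensed at a single 10 µM dose, and CellTiter-Glo luminescence was read after 48 h with the supernatant first removed. Viability was analysed in Genedata Screener and given as percent of the on-plate vehicle control.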

MARIMO = tested on: MARIMO
How it was run: as §1

MOLM14 = tested on: MOLM14
How it was run: as §1

OCI-AML2 = tested on: OCI-AML2
How it was run: as §1

| Structure (SMILES) | cell viability (K562; SRSF2 genotype: SRSF2 P95H/wt) | cell viability (K562; SRSF2 genotype: SRSF2 wt/wt) [%] | cell viability (MARIMO; SRSF2 genotype: SRSF2 P95H/wt) [%] | cell viability (MARIMO; SRSF2 genotype: SRSF2 wt/wt) [%] | cell viability (MOLM14; SRSF2 genotype: SRSF2 P95H/wt) [%] | cell viability (MOLM14; SRSF2 genotype: SRSF2 wt/wt) [%] | cell viability (OCI-AML2; SRSF2 genotype: P95H/wt) [%] | cell viability (OCI-AML2; SRSF2 genotype: wt/wt) [%] |
| --- | --- | --- | --- | --- | --- | --- | --- | --- |
| Cc1ccc(C(C)C)cc1 [p-Cymene] | 111% and 96.9% | 113 | 95.9 | 99.5 | 100 | 106 | 117 | 119 |
| CNC(=O)[C@H](Cc1ccccc1)NC(=O)[C@H](CC(C)C)[C@H](CSc1cccs1)C(=O)NO [Batimastat (BB-94)] | 91.3% and 94.3% | 75 | 79 | 96.8 | 89.4 | 98.5 | 115 | 114 |
| CC(C)N1CCN(Cc2cnc(-c3cc(-c4cccc5[nH]ccc45)cc4[nH]ncc34)o2)CC1 | 39.8% and 29.8% | 36.8 | 53.7 | 52.9 | 68.2 | 61.6 | 30.8 | 39.8 |
| COc1ccc(-c2oc3c(CC=C(C)C)c(O[C@@H]4O[C@H](CO)[C@@H](O)[C@H](O)[C@H]4O)cc(O)c3c(=O)c2O[C@@H]2O[C@@H](C)[C@H](O)[C@@H](O)[C@H]2O)cc1 [Icariin] | 94.5% and 104% | 98.7 | 98.7 | 110 | 108 | 104 | 105 | 112 |
| O=C(O)CCc1c[nH]c2ccccc12 [3-Indolepropionic acid] | 92.7% and 95.1% | 102 | 98.8 | 96.4 | 97.8 | 96.9 | 103 | 98.3 |
| CCN(CC)c1ccc2cc(-c3nc4ccccc4s3)c(=O)oc2c1 [Coumarin 6] | 106% and 105% | 102 | 106 | 112 | 108 | 107 | 101 | 108 |
| CC(C)c1onc(-c2c(Cl)cccc2Cl)c1COc1ccc(/C=C/c2cccc(C(=O)O)c2)c(Cl)c1 | 95.1% and 94.7% | 99.7 | 94.5 | 98.6 | 95.5 | 97.3 | 69.3 | 82 |
| N[C@@]1(C(=O)O)CS(=O)(=O)[C@H]2[C@H](C(=O)O)[C@H]21 | 104% and 109% | 115 | 107 | 105 | 109 | 113 | 113 | 98.1 |
| O=C(NCCO)c1cccc(-c2cc(Nc3ccc(OC(F)(F)F)cc3)ncn2)c1 | 12.1% and 23% | 20.1 | 69.5 | 76.6 | 93.2 | 91.3 | 65 | 72.3 |
| Fc1ccc(CNc2ncnc3ccc(F)cc23)cc1 [Spautin-1] | 66.5% and 63.9% | 66.7 | 54.7 | 41.1 | 51.3 | 59.4 | 35.6 | 31.5 |
| C[C@H](CCC(=O)O)[C@H]1CC[C@H]2[C@@H]3CC[C@@H]4C[C@H](O)CC[C@]4(C)[C@H]3C[C@H](O)[C@]12C [Deoxycholic acid] | 94.9% and 86.4% | 87.3 | 93.7 | 103 | 94.7 | 95 | 94.5 | 93 |
| CCC/N=C1\S/C(=C\c2ccc(OC[C@H](O)CO)c(Cl)c2)C(=O)N1c1ccccc1C | 89.5% and 93.7% | 89.6 | 105 | 98.3 | 94.5 | 93.5 | 108 | 95.2 |
| CCCC(=O)Nc1ncnc2c1ncn2[C@@H]1O[C@@H]2COP(=O)(O)O[C@H]2[C@H]1OC(=O)CCC [Dibutyryl-cAMP (Bucladesine)] | 91.3% and 90.5% | 92.8 | 87.2 | 97.4 | 83.6 | 94.4 | 104 | 97.7 |
| CC1(C)OCCn2c1nc1c(N3CCOCC3)nc(-c3cnc(N)nc3)nc12 | 47.1% and 53.8% | 55 | 45.7 | 36 | 27.3 | 23.9 | 11.2 | 19.6 |
| O=C([O-])[O-].[Li+].[Li+] [Lithium carbonate] | 111% and 113% | 108 | 99.6 | 112 | 105 | 108 | 117 | 96.9 |
| CCCc1ccc(OCC(=O)N(Cc2nc(-c3cccnc3)no2)C(C)C)cc1 | 87.5% and 91.9% | 91.3 | 81.5 | 90.4 | 85.6 | 96 | 77.4 | 83.9 |
| CC(=O)SCC(Cc1ccccc1)C(=O)NCC(=O)OCc1ccccc1 (stereo not given) [Racecadotril (Acetorphan)] | 108% and 106% | 103 | 98.3 | 99 | 106 | 105 | 118 | 102 |
| Cc1ncc([N+](=O)[O-])n1C [Dimetridazole] | 106% and 99.5% | 105 | 109 | 106 | 99.1 | 103 | 105 | 109 |
| C=C1/C(=C\C=C2/CCC[C@]3(C)[C@@H]([C@H](C)/C=C/[C@H](C)C(C)C)CC[C@@H]23)C[C@@H](O)C[C@@H]1O [Doxercalciferol (Hectorol)] | 81.4% and 88.8% | 86.5 | 69.6 | 46.8 | 68.5 | 70.8 | 55.3 | 73 |
| CC(C)[C@H](N)C(=O)OCC(CO)OCn1cnc2c(=O)nc(N)[nH]c21 (stereo not given in full) [Valganciclovir Hydrochloride] | 86.3% and 81.6% | 83.1 | 90.7 | 84.8 | 87.2 | 88.3 | 77 | 89.2 |
| Cc1ccccc1C(OCCN(C)C)c1ccccc1 (stereo not given) [Orphenadrine citrate (Norflex)] | 96.7% and 92% | 91.3 | 79.7 | 97.3 | 93.3 | 98.1 | 83.2 | 95 |
| CN1c2ccccc2C(=O)Nc2cnc(Nc3ccc(N4CCC(O)CC4)cc3)nc21 | 16.4% and 22.1% | 15.7 | 69.5 | 83.9 | 57.2 | 39.6 | 51 | 49.3 |
| O=c1ccc2ccc(O)cc2[nH]1 [7-Hydroxycarbostyril] | 95.8% and 92.9% | 101 | 95.4 | 101 | 95 | 101 | 91.2 | 107 |

| Structure (SMILES) | cell viability (K562; SRSF2 genotype: SRSF2 P95H/wt) | cell viability (K562; SRSF2 genotype: SRSF2 wt/wt) [%] | cell viability (MARIMO; SRSF2 genotype: SRSF2 P95H/wt) [%] | cell viability (MARIMO; SRSF2 genotype: SRSF2 wt/wt) [%] | cell viability (MOLM14; SRSF2 genotype: SRSF2 P95H/wt) [%] | cell viability (MOLM14; SRSF2 genotype: SRSF2 wt/wt) [%] | cell viability (OCI-AML2; SRSF2 genotype: P95H/wt) [%] | cell viability (OCI-AML2; SRSF2 genotype: wt/wt) [%] |
| --- | --- | --- | --- | --- | --- | --- | --- | --- |
| CC1=CCC2C(C1)C2(C)C (stereo not given) [3-Carene] | 104% and 96% | 106 | 101 | 103 | 100 | 106 | 101 | 112 |
| COc1cc2c(Oc3ccc4[nH]c(C)cc4c3F)ccnc2cc1OCC1(N)CC1 [Anlotinib (AL3818) dihydrochloride] | 19.7% and 32.9% | 24.9 | 5.61 | 5.93 | 9.28 | 3.53 | 17.5 | 17.3 |
| C=C1CCC[C@]2(C)C[C@]3(O)OC(=O)C(C)=C3C[C@@H]12 [Atractylenolide III] | 105% and 101% | 99.3 | 101 | 102 | 102 | 99 | 94.9 | 106 |
| CN1CCN(C(=O)c2ccc(-c3ccc4c(C=O)c(O)ccc4c3)s2)CC1 | 68.3% and 74.8% | 71.6 | 66.8 | 53.4 | 73.2 | 76.8 | 72.9 | 79.5 |
| CNC(=O)[C@H](Cc1c[nH]c2ccccc12)NC(=O)[C@@H](CC(=O)NO)CC(C)C [Ilomastat (GM6001, Galardin)] | 101% and 105% | 95.8 | 95.7 | 97.5 | 88.2 | 97.8 | 113 | 112 |
| Nc1ncccc1-c1nc2ccc(-c3ccccc3)nc2n1-c1ccc(C2(N)CCC2)cc1 [Miransertib (ARQ 092)HCl] | 35.5% and 48% | 30.4 | 75.3 | 72.4 | 39.3 | 48.1 | 33 | 49.2 |
| COc1ccc(COc2ccc(CC#N)cc2)cc1 | 103% | 97.9 | 96.4 | 108 | 114 | 110 | 96.3 | 82.9 |
| CCCCCCCCC(=O)O [Nonanoic acid] | 98.3% and 102% | 102 | 108 | 106 | 98.4 | 102 | 107 | 97 |
| CC(NC(=O)Cc1cc(F)cc(F)c1)C(=O)NC1C(=O)N(C)c2ccccc2-c2ccccc21 (stereo not given) | 101% and 102% | 108 | 99.7 | 94.5 | 105 | 104 | 105 | 107 |
| Cc1cccc(C)c1N(CC(=O)Nc1ccc(-c2ncon2)cc1)C(=O)C1CCS(=O)(=O)CC1 [Amenamevir] | 99.9% and 92.8% | 98.8 | 94.5 | 106 | 96.4 | 105 | 88.5 | 93.4 |
| CCn1cc(-c2cccc(C(F)(F)F)c2)c2sc(C(=N)NC3CCS(=O)(=O)CC3)cc2c1=O | 68.1% and 71.5% | 69.9 | 55.8 | 45.3 | 27 | 32.3 | 22.6 | 42.1 |
| CC(C)(C)n1nc(-c2ccc(Cl)cc2)c2c(N)ncnc21 | 56.2% and 78.5% | 63.3 | 84.6 | 104 | 66 | 67.3 | 80 | 78.3 |
| COc1c2occc2cc2ccc(=O)oc12 [Methoxsalen (Oxsoralen)] | 108% and 106% | 107 | 106 | 106 | 105 | 111 | 98.1 | 107 |
| OC[C@H]1O[C@@H](c2ccc(Cl)c(Cc3ccc(O[C@H]4CCOC4)cc3)c2)[C@H](O)[C@@H](O)[C@@H]1O | 89.6% and 87.1% | 94.4 | 89.4 | 102 | 94.3 | 93.8 | 93.1 | 105 |
| Cc1cc(N2CCN([C@@H]3CN[C@H](C(=O)N4CCSC4)C3)CC2)n(-c2ccccc2)n1 [Teneligliptin hydrobromide] | 90.4% and 78% | 83.5 | 86.8 | 95.5 | 84.8 | 89 | 94.2 | 91.8 |
| CNC(=C[N+](=O)[O-])NCCSCc1csc(CN(C)C)n1 [Nizatidine] | 106% and 107% | 102 | 101 | 107 | 103 | 101 | 92.9 | 108 |
| COc1ccc(S(=O)(=O)NCc2ccc(C(=O)NCCc3ccc(Cl)cn3)cc2)cc1 | 83.3% and 86.3% | 81.6 | 84.3 | 105 | 83.4 | 90.9 | 92.7 | 104 |
| CCCCc1nc(Cl)c(CO)n1Cc1ccc(-c2ccccc2-c2nnn[nH]2)cc1 [Losartan potassium] | 106% and 103% | 104 | 103 | 114 | 104 | 104 | 102 | 106 |
| Cc1nc(C)c(C)nc1C [Ligustrazine hydrochloride] | 97.2% and 97.7% | 91.8 | 89.8 | 102 | 95.8 | 98.7 | 87.8 | 107 |
| Cn1c(=O)c(F)c(Nc2ccc(I)cc2F)c2c(=O)n(C[C@@H](O)CO)cnc21 | 66.4% and 83.6% | 77 | 43.7 | 36.3 | 45.7 | 29.8 | 47.5 | 46.9 |
| O=C1CCCC(=O)C1C(=O)c1ccc(C(F)(F)F)cc1[N+](=O)[O-] [Nitisinone] | 105% | 108 | 103 | 109 | 104 | 108 | 110 | 111 |
| O=c1cc(-c2ccccc2)oc2cc(O)cc(O)c12 [Chrysin] | 100% and 104% | 105 | 93 | 107 | 81.1 | 93.7 | 86.7 | 75.3 |
